Screening results as filed in PubChem.
Compounds with a hit are over-represented: about 2.2% of the library has one in this group of screens.
FUS suppressor: rescues growth of FUS-expressing yeast; S. cerevisiae FUS-expressing, growth rescue, OD600, 24 h; Potency, µM (top dose mostly 76.6 µM), actives largely listed as activators; actives 0.24% (n = 390,000);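 note: plate controls were DMSO vehicle for no effect and reference control for full effect; nearly all actives have a fitted effect of over 55% in size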
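S. cerevisiae expressing FUS from galactose induction served as the toxicity model. Growth after 24hr at 30C, read as absorbance at 600 nm, indicates suppression of toxicity; compounds dosed at several concentrations.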
aSyn rescue: alpha-synuclein toxicity inhibition in yeast; actives 0.14% (n = 370,000); Yeast expressing alpha-synuclein, growth rescue, BacTiter-Glo, 24 h; Potency, µM (titrated, usually from 46.1 µM), inactives show at the highest dose growth rescue (activation), usual class: activators; note: % of control where 0% means no effect; nearly all actives have a fitted effect of over 65% in size
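Screening used galactose-induced yeast with toxic alpha-synuclein levels, exposed to compound for 24 hr at 30 deg C. Cell growth, read with BacTiter-Glo luminescence, gave the measured signal.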
Mito fusion yeast: inhibitors of mitochondrial division or activators of mitochondrial fusion; S. cerevisiae fusion-defective mutant growth rescue, CellTiterGlo 48 h; Potency, µM (doses to about 46.1 µM), inactives show at the highest dose growth rescue (activation), usual class: activators; actives 0.23% (n = 320,000); AID 485298; note: % of control where 0% means no effect; nearly all actives have a fitted effect of over 45% in size
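Growth-rescue viability read-out: after 48 h at the non-permissive 37C in glycerol/ethanol YPEG, yeast mitochondrial fusion mutants are measured by CellTiterGlo luminescence; compounds (23 nl pinned per well) restoring growth score as division inhibitors or fusion activators.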
TDP-43 yeast inh: rescues yeast growth from TDP-43 toxicity. TDP-43 expressing yeast growth rescue, BacTiter-Glo, 24 h. Potency, µM (highest dose often 46.1 µM), inactives show at the highest dose growth rescue (activation), hits mostly activators. actives 1.8% (n = 410,000); note: % of control where 0% means no effect; nearly all actives have a fitted effect of over 50% in size
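Galactose-induced TDP-43 yeast, OD600=0.02, compound pinned; 24 hr, 30 deg C; BacTiter-Glo luminescence for growth. Inhibitors of TDP-43 toxicity read as activators.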
Abeta yeast res: restores growth of yeast expressing A-beta42 peptide. yeast expressing A-beta42, growth rescue, OD600, 48 h; response scale: 0% DMSO, 100% iron-clioquinol control. Potency, µM (top dose mostly 46.1 µM), usual class: activators. actives 0.063% (n = 410,000); note: nearly all actives have a fitted effect of over 55% in size
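Growth rescue measured by 600 nm absorbance after 48 h yeast culture at 30 C with compound. Values normalized between DMSO and an equimolar ferric chloride plus clioquinol control.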
* hit, by the source's call; i = inactive; ? = inconclusive; . = no result shown; ! = not active in a repeat. Calls come from the whole dose curve; as a rule, active = well fitted curve in the direction sought with a large enough effect; inconclusive = small, poorly fitted or top-dose-only effect, or another doubt; inactive = no such curve, though single readings can be large; an effect the other way counts as inactive or inconclusive. Potency is the fitted concentration of half-maximal effect.

SMILES	FUS suppressor	aSyn rescue	Mito fusion yeast	TDP-43 yeast inh	Abeta yeast res
O=C(Nc1cccc2ccccc12)c1ccco1	i	-2%	.	16µM*	i
Cc1ccc(N(CC(=O)NCCc2ccccc2)S(=O)(=O)N(C)C)cc1	i	.	.	15%	i
Cc1cc(Cl)ccc1NC(=O)CCS(=O)(=O)c1ccc2c(c1)CC(C)N2C(=O)C1CC1 (stereo not given)	i	.	.	4%	i
O=C(CN1C(=O)CC(c2ccco2)Sc2ccccc21)Nc1ccccc1F (stereo not given)	i	8%	21%	32µM*	i
COc1cc(C(O)c2nc(-c3cccs3)cs2)ccc1F (stereo not given)	i	11%	.	0%	i
CC(C)c1ccc(/C=C2\C=Cc3ccccc32)cc1	.	-1%	.	.	.
CC(C)C(Cl)=NOC(=O)Nc1ccc(F)cc1	.	-9%	.	13µM*	i
Nc1nc(Nc2ccccc2F)sc1C(=O)c1ccccc1	i	-17%	-15%	22µM*	?
O=C(CSc1c[nH]c2ccccc12)N1CCCc2ccccc21	i	20%	14%	22µM*	i
CCCCCc1ccc(-c2ccc(/C=C/C(=O)O)cc2)nc1	.	?	13µM*	10%	i
CC(=O)NC(Cc1ccc(O)cc1)C(=O)NCC(N)C(=O)c1ccccc1 (stereo not given)	.	-3%	.	.	.
COc1ccc(C(C)(NC(C)=O)c2nc(-c3cccnc3)cs2)cc1 (stereo not given)	i	-13%	.	?	i
Brc1ccc(C2=Nn3c(nnc3-c3n[nH]c4c3CCC4)SC2)cc1	i	0%	16µM*	6%	i
COCCCN1CCC2(CCC(c3ccccc3)CC2)C1=O (stereo not given)	i	.	.	.	.
CC1CCN(c2nc3ccc(C(=O)O)cc3s2)CC1	.	-11%	-21%	4µM*	i
CCOc1cc2c(c3c1C(c1ccccc1)N(S(=O)(=O)c1ccc(C)cc1)C3)C(=O)C=CC2=O (stereo not given)	i	-3%	.	13µM*	i
Cn1c(-c2ccccc2)cc2onc(-c3ccccc3)c2c1=O	i	1%	11%	28%	i
CCOC(=O)[C@H]1[C@H]2COc3ccc(Br)cc3[C@@H]2N2C(=O)c3cc(F)c(F)cc3NC(=O)[C@@]12C	28µM*	1%	-25%	29%	i
Nc1cc([N+](=O)[O-])ccc1Nc1ccccc1	i	8%	-3%	14µM*	i
CCOc1ccc(NC(=O)CN2C(=O)C(c3ccc(Cl)cc3)=NC2(C)C)cc1	i	.	.	24%	i
Cc1cc(-c2nnc(SCC(=O)N3C(C)CCCC3C)o2)no1 (stereo not given)	i	0%	-1%	-15%	i
O=C(C[n+]1csc2ccccc21)c1ccc(I)cc1	.	4%	.	.	.
COc1ccc2[nH]c3c(c2c1)CCN1C(=O)C(CC(=O)NCC24CC5CC(CC(C5)C2)C4)C[C@H](C(=O)N(C(C)C)C(C)C)[C@@]31C (stereo not given in full)	?	-15%	.	11µM*	i
CCOc1ccc(C(=O)O/N=C(\N)c2ccccn2)cc1OCC	i	0%	-3%	32µM*	i
CC(=O)CC[C@@H]1CC[C@]2(CCCN(C(=O)c3ccc4ccccc4n3)C2)O1	i	.	.	.	.
SMILES	FUS suppressor	aSyn rescue	Mito fusion yeast	TDP-43 yeast inh	Abeta yeast res
COc1ccc(/C=N/NC(=S)SC)cc1OC	i	-18%	-5%	35µM*	?
COc1ccc(CNC2CCC23CCC(C)CC3)cc1 (stereo not given)	i	.	.	.	.
C=Cc1ccc(CC2(C)C(=O)Nc3ccc(Cl)cc32)cc1 (stereo not given)	i	?	.	0%	?
CCOc1cc(CCNC(=O)c2cc3ccsc3n2C)ccc1OC	i	.	.	.	.
Cc1ccc(Cl)cc1N1CCN(C(=O)C2(S(=O)(=O)c3ccc(Cl)cc3)CC2)CC1	i	8%	18%	25%	i
CC(C)(C)c1cnnn1-c1ccc(C(=O)CCl)cc1	i	-9%	-31%	8.9µM*	i
O=C(NC(=S)NCc1ccccc1Cl)c1cccs1	.	-14%	.	18µM*	i
COC(=O)c1ccccc1NC(=O)CN1C(=O)COc2ccc(Cl)cc21	i	.	.	13µM*	i
COc1cccc(C(=O)Nc2ccc3nc(N4CCN(c5ncccn5)CC4)cc(C)c3c2)c1OC	.	.	19%	.	.
CCOC(=O)c1cc(-c2ccc(OC)cc2)n(CCC(=O)NCCc2ccccc2)c1C	?	.	.	32µM*	i
COC(=O)CN(C)C1CC(=O)N(c2ccc(Cl)cc2)C1=O (stereo not given)	i	2%	2%	18µM*	i
CC(=O)N1CCN(C2=Nc3ccccc3Sc3ccccc32)CC1	i	.	.	.	.
CCC[C@H]1[C@@H](OC(=O)NCc2cccnc2)CC[C@@]23CCCN2C(=O)CCC[C@@H]13	i	.	.	.	.
Cc1nn(-c2ccccc2)c(C)c1/C=N/NC(=O)c1[nH][nH]c(=O)c1C	i	.	.	.	.
Cc1cccc(Cn2cc(S(=O)(=O)c3cccc(Cl)c3)c(=O)c3cc(F)c(N4CCOCC4)cc32)c1	i	.	.	0%	i
N/C(=N\OC(=O)c1ccc(Cl)cc1)c1ccccn1	i	-32%	4%	10µM*	i
Cc1ccc(OCCSc2nnc(-c3cccs3)n2C)cc1	i	6%	0%	13µM*	i
CCOc1ccc(OCC(=O)Nc2nnc3n2CCS3)cc1	i	-6%	.	10%	i
COc1ccccc1/C=C/c1nc2ccccc2[nH]1	.	-27%	.	.	.
COc1ccc(C=CC(=O)c2ccc(OC)c(OC)c2)cc1O	i	?	.	?	i
COc1cc2c(cc1OC)C(C)N(C(=O)c1cccc([N+](=O)[O-])c1)CC2 (stereo not given)	i	22µM*	2%	13µM*	i
Cc1cccc(C(=O)N2CCN(c3ncnc4c3cnn4-c3ccccc3)CC2)c1	.	6%	10%	29%	i
